Screens as filed in PubChem.
Pf growth 96h: P. falciparum growth inhibition at 96 hours | 320,000 compounds, 6.9% hits | Potency, µM (titrated, usually from 28.7 µM), without a hit: at the top dose activity change, negative = inhibition, actives largely listed as inhibitors | P. falciparum luciferase reporter growth, 96 h | AID 504834; active = well fitted inhibition curve with a large enough effect; inconclusive = small, poorly fitted or top-dose-only effect, or another doubt; inactive = no such curve, though single readings can be large or run the other way; note: potency is the fitted concentration of half-maximal effect; % is set by controls: 0 for no effect and ±100 for the full control effect
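P. falciparum expressing integrated firefly luciferase grown in erythrocytes (2% hematocrit, 0.05% parasitemia final) with compounds for 96 hours at 37 C, 5% CO2. Growth inhibition read as loss of luminescence after adding luciferase detection reagent.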
Pf growth 48h: inhibits P. falciparum growth in the first generation, 48 h. P. falciparum luciferase growth in erythrocytes, 48 h. Potency, µM (highest dose often 28.7 µM), for inactives: top-dose activity change, negative = inhibition, usual class: inhibitors. 310,000 compounds, 5.9% hits. AID 504832; active = well fitted inhibition curve with a large enough effect; inconclusive = small, poorly fitted or top-dose-only effect, or another doubt; inactive = no such curve, though single readings can be large or run the other way; note: potency is the fitted concentration of half-maximal effect; % is set by controls: 0 for no effect and ±100 for the full control effect
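Parasite viability was followed by luminescence of a genomically integrated firefly luciferase. Cultures held 0.1% parasitemia at 2% hematocrit (final), incubated under 5% CO2 at 37 C.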
SARS PLP yeast: blocks SARS-CoV papain-like protease in a yeast assay. S. cerevisiae expressing SARS-CoV PLpro, growth rescue. Potency, µM (highest dose often 32.9 µM), for the others: at the highest dose activity, positive = growth rescue, usual class: activators. AID 485353. 330,000 compounds, 0.19% hits; note: potency is the fitted concentration of half-maximal effect; 0% is about no effect; nearly all actives have a fitted effect of over 55% in size
Cycloheximide cs: counter-screen hit for Shiga toxin inhibitors, cycloheximide. cell reporter, cycloheximide protein synthesis inhibition counterscreen. max response, %. 300,000 compounds, 12% hits; in the data active = max response mostly above about 13%, no sharp cut-off; inactive = mostly below about 14%; note: read at 38.3 µM for the half of the compounds with a filed dose; 0% is about no effect
NS1 inh: influenza NS1 inhibition | 270,000 compounds, 0.4% hits | Potency, µM (highest dose often 46.1 µM), for the others: top-dose activity, positive = more growth; note: potency is the fitted concentration of half-maximal effect; actives are rising curves; nearly all actives have a fitted effect of over 50% in size
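OD600 was taken as the measure of yeast growth restored by compound in an NS1-expressing S. cerevisiae strain. Cells had been washed out of glucose medium and diluted 1:100 into galactose -URA medium, pH 6.0.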
Shiga toxin inh: Shiga toxin inhibition. Vero cells, Shiga toxin protein synthesis inhibition reporter. inhibition, % at 38.7 µM. 290,000 compounds, 9.2% hits; in the data active = inhibition mostly above about 28%, no sharp cut-off; inactive = mostly below about 43%; note: 0% is about no effect
Starred values were filed as active, the others as inactive; i = inactive; ? = inconclusive; / = no result given; [ ] = another dose, or the depositor's remark. This is a sample that favours compounds with a hit; in the whole collection about 21% have one here. Unless noted, calls come from the whole dose curve.

SMILES	Pf growth 96h	Pf growth 48h	SARS PLP yeast	Cycloheximide cs	NS1 inh	Shiga toxin inh
COCCNC(=O)[C@@H]1CCCN1C(=O)C1CCN(S(=O)(=O)c2ccc(C)cc2)CC1	-6%	18%	-3%	8	0%	-1
N#C/C(=C/c1ccccc1)c1nn(CCO)c(N)c1C#N	-1%	16%	-5%	27*	-6%	27*
COc1ccc(C(C(=O)NC2CCCC2)N(CCCO)C(=O)c2snc(C(N)=O)c2N)cc1 (stereo not drawn)	5%	-14%	22%	-3	0%	-5
Clc1ccc(/C=N/Nc2nc(Cl)nc3ccccc23)cc1	?	?	-9%	23	-2%	132
Cc1ccc(CN2CCN(Cc3cnc(C)[nH]3)CC2CCO)cc1 (stereo not drawn)	12µM*	-7%	0%	0	-3%	-10
COc1ccccc1CCC(=O)Nc1nc2ccccc2[nH]1	/	85%	3%	40*	-5%	69*
Cn1c(CNC(=O)c2ccco2)nnc1SCC(=O)c1ccc(F)cc1	45%	3%	?	6	-1%	-2
Cc1ccc(OCc2cc(C(=O)N(C)CCc3nc4ccccc4[nH]3)no2)cc1C	63%	?	-7%	27*	-20%	22
CCOc1cc(S(=O)(=O)N2CCC(C(N)=O)CC2)ccc1F	/	18%	5%	-3	-2%	-8
Cc1nc2sc(C(=O)OC(C)C)c(N)c2c(C)c1C	-9%	116%	-3%	19*	/	41*
CCN(CC(=O)Nc1ccccc1C(F)(F)F)C(=O)Cc1ccccc1	19%	10%	11%	6	0%	30
NC(=O)c1ccc(NC(=O)c2cccc(Oc3ccccc3)c2)cc1	0%	-2%	1%	7	/	102
CC1(C)CC(NC(=O)C2CCN(S(=O)(=O)c3cccc(C(F)(F)F)c3)CC2)CC(C)(C)N1	?	-21%	-1%	/	/	/
Cc1cc(C)cc(N=Cc2ccc([N+](=O)[O-])s2)c1	-17%	0%	-78%	13	-63%	-3
O=[N+]([O-])c1ccc(COc2ccc(-c3[nH]ncc3-c3ccc(Cl)cc3)c(O)c2)cc1	?	2.3µM*	-102%	-10	20%	-13
O=C1Cc2cc(S(=O)(=O)Nc3ccccc3Cl)cc3c2N1CCC3	-8%	?	1%	-4	19%	3
Cc1ccccc1C1CC(=O)Oc2ccc(C(C)(C)C)cc21 (stereo not drawn)	/	/	/	-3	/	i
CCOC(=O)C1=C(O)C(=O)N(CCCn2ccnc2)C1c1ccc(OC)cc1 (stereo not drawn)	2%	5%	-1%	1	/	6
O=S(=O)(NC1=NCCCCC1)c1cc(F)ccc1F	/	/	-1%	/	/	/
CN(C)CCN(Cc1ccco1)S(=O)(=O)c1csc(C(N)=O)c1	8.3µM*	23%	10%	-5	-10%	-1
CC1(c2ccccc2)O[C@@H]2C[C@H]3[C@@H]4CCC5=CC(=O)C=C[C@]5(C)[C@@]4(F)[C@@H](O)C[C@]3(C)[C@]2(C(=O)CO)O1 (stereo partly drawn)	1.9µM*	0.83µM*	0%	-2	-5%	-5
COc1ccc(CCc2nnc(CCC(=O)NCCc3ncccc3C)o2)cc1	0%	0%	1%	21*	3%	25
CC(C)c1ccc(C2c3[nH]c4ccccc4c3C[C@H]3C(=O)N(c4ccccc4C(=O)N4CCC[C@@H]4C(=O)O)C(=O)N23)cc1 (stereo partly drawn)	8.3µM*	9.3µM*	4%	-1	11%	8
COc1cc2oc(=O)cc(-c3ccc(-c4cccc(N)c4)cc3)c2c(OC)c1OC	/	/	/	13	/	i
CCN(CC(=O)Nc1ccc(NC(C)=O)cc1)C(=O)/C=C/c1ccc(S(=O)(=O)N2CCCCCC2)cc1	4.7µM*	3.3µM*	4%	-3	-1%	-11
SMILES	Pf growth 96h	Pf growth 48h	SARS PLP yeast	Cycloheximide cs	NS1 inh	Shiga toxin inh
CC(OC(=O)Cc1n[nH]c(=O)c2ccccc12)C(=O)Nc1ccc(F)cc1 (stereo not drawn)	-13%	?	-6%	/	/	/
O=C(CSc1nc(C(F)(F)F)cc(=O)[nH]1)Nc1nccs1	4%	-15%	4%	/	/	/
O=C(Nc1ccc(CN2CCCCC2)cc1)c1cccc(Br)c1	?	?	-1%	21*	-3%	42*
CN(CC(=O)Nc1cccc(F)c1)C(=O)CN1C(=O)NC2(CCCC2)C1=O	27%	3%	-9%	/	/	/
CCOC(=O)N1CCN(C(=O)c2cccn3c(=O)c4c5c(sc4nc23)CCCC5)CC1	12%	-8%	-1%	-2	/	16
Cc1ccc(C(=O)Nc2ccc(Cl)cc2C)c(Cl)c1	-13%	238%	0%	27*	/	100*
Cc1ccc(COc2ccccc2C(=S)N2CCCC2)cc1	9%	20%[5.75 µM]	-2%	17*	/	20
COc1ccc(C)cc1NC(=O)c1cnc2scc(C)n2c1=O	-10%	13%	-5%	-2	-9%	0
COc1ccccc1CNC(=O)COc1cccc(-n2cnnn2)c1	12%	31%	-1%	/	/	/
Cc1ccc(C(C(=O)NC2CCCC2)N2CCCCC2)cc1 (stereo not drawn)	1.9µM*	?	11%	-3	-7%	-12
COc1ccc(C(C(=O)NCC2CCCO2)N(C(=O)Cn2nnc3ccccc32)c2ccccc2C(C)=O)cc1OC (stereo not drawn)	?	?	-5%	-4	-5%	-2
CCCCCn1c(CCC(=O)Oc2ccccc2OC)nc2c1c(=O)[nH]c(=O)n2CCCC	13µM*	/	11%	-2	10%	-18
O=C(NC(=S)Nc1ccccc1Cl)c1cncc(Br)c1	12µM*	0%	-7%	-2	-7%	-9
Cc1ccc2cc(C=O)c(Cl)nc2c1	?	4%	-4%	13	/	30
O=C1OC(c2ccc3c(c2)OCO3)N(C(=O)c2ccc(Cl)c(Cl)c2)c2ccccc21 (stereo not drawn)	/	?	-25%	39*	-59%	117*
Cc1nn(-c2ccccc2)nc1C(=O)Oc1cc(C(F)(F)F)nn1-c1ccccc1	-29%	0.37µM*	6%	-2	?	-2
COc1cc(C)ccc1N(CCCN1C(=O)c2cccc3cccc(c23)C1=O)C(=O)c1cccs1	9.3µM*	?	6%	-7	?	-14
CCOC(=O)c1cc(S(=O)(=O)Nc2ccc(OC)cc2OC)cn1C	35%	47%	1%	-1	-2%	-3
O=C(Nc1ccccc1Cl)c1ccc(Cl)cc1Cl	?	36%	2%	54*	/	54*
Cc1ccc(C)c(OCC(=O)NC2CCCCCC2)c1	-6%	3%	5%	27*	-30%	11
Cc1ccc(C(=O)/C=C/C(=O)O)cc1	?	-18%	-34%	7	-20%	6
